Assay results published in PubChem BioAssay.

Experiment: compounds binding Alexa647 anti-His antibody – biochemical, small-molecule microarray, 635 nm fluorescence, artefact control for SMM control protein annotation, primary screen (AID 1128);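 note: score merges feature fluorescence with signal-to-noise for each printed compound spot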
Details: higher = more signal

Compared with `O=C1O[C@H](c2ccccc2)[C@H](c2ccccc2)N2[C@H]1[C@@H](C(=O)Nc1nc3ccccc3s1)[C@]1(C(=O)Nc3ccc(C#CCCO)cc31)[C@H]2c1ccc(OCCO)cc1`, `O=C1O[C@H](c2ccccc2)[C@H](c2ccccc2)N2[C@H]1[C@@H](C(=O)Nc1nc3ccccc3s1)[C@]1(C(=O)Nc3ccc(C#CC4(O)CCCCCC4)cc31)[C@H]2c1ccc(OCCO)cc1` is higher in composite z-score: 1.18 for the first, 2 for the second.

First: C=CCOC(=O)[C@H]1[C@@H]2C(=O)O[C@@H](c3ccccc3)[C@@H](c3ccccc3)N2[C@@H](c2ccc(OCCOC(=O)[C@@H]3C[C@@H]4C(=O)N[C@@H](CCCC[N+](C)(C)C)C(=O)N4[C@@H]3c3ccc(O)cc3)cc2)[C@]12C(=O)Nc1ccccc12
Second: COCCOC(=O)N1C(=O)[C@@]2(c3cc(C#CC4(O)CCCCCC4)ccc31)[C@H](c1ccc(O)cc1)N1[C@H](c3ccccc3)[C@H](c3ccccc3)OC(=O)[C@H]1[C@@H]2C(=O)Nc1nc2ccccc2s1
The composite z-score of the first is higher: 1.46 for the first, 0.84 for the second.

Going from `COCCCN1C(=O)[C@@]2(Cc3ccccc31)c1ccccc1C(=O)N(Cc1ccccc1C(F)(F)F)[C@H]2c1ccc(CO)cc1` to `O=C(c1ccccc1)N1Cc2ccccc2[C@@H]2OC(c3ccc(OCCCO)cc3)=N[C@]2(Cc2ccccc2)C1=O`, the composite z-score rises from -0.169 to 2.33.

First: COc1cc2c(cc1OC)CN(C(=O)[C@@H]1[C@H]3C(=O)O[C@H](c4ccccc4)[C@H](c4ccccc4)N3[C@H](c3ccc(O)cc3)[C@@]13C(=O)Nc1ccc(C#CC4(O)CCCCCC4)cc13)CC2
Second: NC(=O)[C@@H]1[C@H]2C(=O)O[C@H](c3ccccc3)[C@H](c3ccccc3)N2[C@H](c2ccc(O)cc2)[C@@]12C(=O)Nc1ccc(C#CC3(O)CCCCCC3)cc12
The composite z-score of the first is higher: 2.4 for the first, 0.6 for the second.

Compared with `COCCOC(=O)N1C(=O)[C@@]2(c3ccccc31)[C@H](c1ccccc1OCCO)N1[C@H](c3ccccc3)[C@H](c3ccccc3)OC(=O)[C@H]1[C@@H]2C(=O)Nc1nc2ccccc2s1`, `COCCOC(=O)N1C(=O)[C@@]2(c3cc(C#Cc4ccc(OC)cc4)ccc31)[C@H](c1ccccc1OCCO)N1[C@H](c3ccccc3)[C@H](c3ccccc3)OC(=O)[C@H]1[C@@H]2C(=O)N1CCN(c2ncccn2)CC1` is higher in composite z-score: 1.04 for the first, 2.12 for the second.

Compared with `C=C[C@H](COC(C)=O)N(C(=O)OC(C)(C)C)S(=O)(=O)c1ccc(Br)cc1`, `C#CCN(Cc1ccccc1Br)C(/C=C/c1ccccc1)CO` (stereo not given) is lower in composite z-score: 1.7 for the first, 0.448 for the second.

Going from `COc1cc(CO)cc(I)c1O[C@H]1C=C(C(=O)NCCO)C[C@@H](N(CCN2CCOCC2)C(=O)C2CCOC2)[C@@H]1O` (stereo not given in full) to `COc1ccc(CCNC(=O)[C@@]2(Sc3ccc(C)cc3)CC(=O)N(C3CCCCC3)[C@@H]2c2ccc(CO)cc2I)cc1`, the composite z-score rises from -0.504 to 0.949.

Going from `COC(=O)[C@@]1(Cc2ccc(F)cc2)[C@H]2c3cc(C(=O)N4CCCC4)n(Cc4ccc(C)o4)c3C[C@H]2CN1C(=O)c1ccccc1` to `COC(=O)[C@@]1(Cc2ccc(F)cc2)[C@@H]2[C@@H](CC(=O)[C@H]2CC(=O)C(=O)N(C)C)CN1C(=O)c1ccccc1`, the composite z-score falls from 1.69 to 1.49.

Compared with `C=CCN1C(=O)[C@]2(O[C@H](CCO)[C@@H]([Si](C)(C)c3ccc(OC)cc3)[C@@H]2C)c2cc(N3C(=O)c4cccc5cccc3c45)ccc21`, `C=CCN1C(=O)[C@]2(O[C@H](CCO)[C@@H]([Si](C)(C)c3ccc(OC)cc3)[C@@H]2C)c2cc(N3CCCCC3=O)ccc21` is higher in composite z-score: 0.987 for the first, 1.74 for the second.

Compared with `CN1C(=O)C2C=CC(C(O)c3ccc(-c4ccccc4)s3)N(N(c3ccccc3)c3ccccc3)C2C1=O` (stereo not given), `COc1ccc(C(O)C2C=CC3C(=O)N(c4ccccc4)C(=O)C3N2Nc2ccccc2F)cc1OCc1ccccc1` (stereo not given) is higher in composite z-score: 0.0993 for the first, 0.981 for the second.

Going from `COc1cc(OC)c(C(O)C2C=CC3C(=O)NC(=O)C3N2Nc2ccc(Cl)cc2Cl)cc1Br` (stereo not given) to `CN1C(=O)C2C=CC(C(O)Cc3ccccc3)N(Nc3ccccc3)C2C1=O` (stereo not given), the composite z-score rises from 1.29 to 1.61.

Compared with `CCOC(=O)C[C@H]1[C@H](OC(=O)c2cc3ccccc3oc2=O)[C@@H](NC(=O)Cc2ccc(OC)cc2)c2cc(OCCCO)ccc2N1C(=O)c1ccccc1`, `CN(C)C(=O)[C@@]1(Cc2ccccc2)N=C(c2ccc(OCCCO)cc2)O[C@H]1c1ccccc1N=[N+]=[N-]` is higher in composite z-score: -0.0228 for the first, 2.01 for the second.

Compared with `C[N+](C)(C)CCCC[C@@H]1NC(=O)[C@@H]2C[C@H](C(=O)NCCCCCN)[C@H](c3cccc(OCCO)c3)N2C1=O`, `CC(=O)N1Cc2ccccc2C[C@@]2(COC(c3ccc(OCCCO)cc3)=N2)C1=O` is higher in composite z-score: 0.758 for the first, 1.93 for the second.

First: CCCCCCC#C[Si](O[C@H](c1ccccc1)c1cn([C@H](CO)Cc2ccccc2)nn1)(C(C)C)C(C)C
Second: C=C/C=C/[C@H]1C(=C)CN([C@@H](Cc2ccccc2)C(=O)OC)[C@@H]1[C@H](O)Cc1ccccc1
The composite z-score of the first is higher: 0.355 for the first, -0.677 for the second.

Compared with `C#CCN(CC=C(C)C)[C@H](CO)c1ccccc1`, `C#CCNC(=O)[C@H](Cc1ccccc1)NC(=O)CCC(=O)O` is lower in composite z-score: -0.237 for the first, -1.08 for the second.

First: CCc1oc(CC[C@@H](CO)NC(=O)NCCn2cc(C3(O)CCCCC3)nn2)c(C(=O)OC)c1C(=O)OC
Second: Cc1ccc(S[C@]2(C(=O)NC(C)C)CC(=O)N(Cc3ccccc3Cl)[C@@H]2c2ccc(CO)cc2I)cc1
The composite z-score of the first is lower: 2.48 for the first, 3.21 for the second.

First: C[C@@]1([C@@H](NC(=O)c2ccccc2)c2ccc(-c3ccccc3)cc2)C[C@H]1C1CCCCC1
Second: CC(C)C(CO)N1C(=O)[C@@H]2[C@H]3C(=O)OCC=C[C@H]3OC23C=CCN(C(C)C)C(=O)[C@@H]13 (stereo not given in full)
The composite z-score of the first is lower: -1.28 for the first, 0.443 for the second.

`CC(C)C(=C=CC[C@@H](O)c1ccccc1OCCO)CCO` gave a composite z-score of 2.31.
